{"source": "the supplement of paper PMC11537057", "note": "Counter-ions that a name gives are not always drawn. The campaign covered roughly 1,700 compounds. About 15 (0.9%) showed activity.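 The calls were made as follows: active = infection cut by 80% or more with cell growth above 90% in both runs; inactive = the rest.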 The full list was thinned out, with actives kept by preference."}
{"system": "HSV-1 strain 17 YFP-ICP4 in A549", "assay": "HSV-1 infection relative to DMSO (ICP4-YFP per H2B-RFP signal); higher = more viral infection (less antiviral activity), active = hit call of the paper", "conditions": "10 µM; 48 h; MOI: 0.1", "description": "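Selleck FDA-approved library (L1300) screened in duplicate at 10 µM on A549 H2B-mRuby cells in 384-well plates, infected with HSV-1 strain 17 YFP-ICP4 at MOI 0.1 one hour before drug addition. Imaged after 2 days at 37°C. Cell growth (H2B-RFP) and infection (ICP4-YFP) are expressed as % of DMSO-treated wells. Hits: growth >90% and infection <20% of DMSO.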"}
{"compound": "O=c1[nH]c2ccccc2n1CCN1CCN(c2cccc(C(F)(F)F)c2)CC1", "note": "[Flibanserin]", "HSV-1 infection": "89.9% (inactive)"}
{"compound": "CC(C)(Oc1ccc(Cl)cc1)C(=O)OCCOC(=O)c1cccnc1", "note": "[Etofibrate]", "HSV-1 infection": "109% (inactive)"}
{"compound": "NCCCC[C@H](NC(=O)[C@@H]1CCCN1C(=O)[C@@H]1CSSC[C@H](NC(=O)CNC(=O)CNC(=O)CN)C(=O)N[C@@H](Cc2ccc(O)cc2)C(=O)N[C@@H](Cc2ccccc2)C(=O)N[C@@H](CCC(N)=O)C(=O)N[C@@H](CC(N)=O)C(=O)N1)C(=O)NCC(N)=O", "note": "[Terlipressin Acetate]", "HSV-1 infection": "110% (inactive)"}
{"compound": "CCOc1ccc(Cc2cc([C@@H]3O[C@H](SC)[C@@H](O)[C@H](O)[C@H]3O)ccc2Cl)cc1", "note": "[Sotagliflozin (LX4211)]", "HSV-1 infection": "111% (inactive)"}
{"compound": "CCCCCCCCCC(=O)N[C@H]1[C@H](Oc2c3cc4cc2Oc2ccc(cc2Cl)[C@@H](O[C@@H]2O[C@H](CO)[C@@H](O)[C@H](O)[C@H]2NC(C)=O)[C@@H]2NC(=O)[C@H](NC(=O)[C@@H]4NC(=O)[C@H]4NC(=O)[C@@H](Cc5ccc(c(Cl)c5)O3)NC(=O)[C@H](N)c3ccc(O)c(c3)Oc3cc(O)cc4c3)c3ccc(O)c(c3)-c3c(OC4O[C@H](CO)[C@@H](O)[C@H](O)[C@@H]4O)cc(O)cc3[C@@H](C(=O)O)NC2=O)O[C@H](CO)[C@@H](O)[C@@H]1O", "note": "(stereo partly drawn) [Teicoplanin]", "HSV-1 infection": "89% (inactive)"}
{"compound": "CN(C)Cc1ccc(S(=O)(=O)n2ccc(/C=C/C(=O)NO)c2)cc1", "note": "[Resminostat]", "HSV-1 infection": "64.2% (inactive)"}
{"compound": "C1=N/C2=N/c3ccc(OCCN4CCCC4)c(c3)COC/C=C/COCc3cccc(c3)C(=C1)N2", "note": "[Pacritinib (SB1518)]", "HSV-1 infection": "22.2% (inactive)"}
{"compound": "COc1ccc(CN(C(=O)[C@@H](N)Cc2c(C)cc(C(N)=O)cc2C)[C@@H](C)c2ncc(-c3ccccc3)[nH]2)cc1C(=O)O", "note": "[Eluxadoline]", "HSV-1 infection": "97.4% (inactive)"}
{"compound": "O=C(NC[C@H]1CN(c2ccc(N3CCOCC3=O)cc2)C(=O)O1)c1ccc(Cl)s1", "note": "[Rivaroxaban]", "HSV-1 infection": "110% (inactive)"}
{"compound": "N.N.O=C([O-])C[O-].[Pt+2]", "note": "[Nedaplatin]", "HSV-1 infection": "87% (inactive)"}
{"compound": "N#C[C@@H]1CCCN1C(=O)CNC12CC3CC(CC(O)(C3)C1)C2", "note": "[Vildagliptin (LAF-237)]", "HSV-1 infection": "103% (inactive)"}
{"compound": "O[C@@H](COc1cccc2ncccc12)CN1CCN(C2c3ccccc3[C@@H]3[C@H](c4ccccc42)C3(F)F)CC1", "note": "(stereo partly drawn)", "HSV-1 infection": "75.2% (inactive)"}
{"compound": "CC[C@@H]1C(=O)N(C)c2cnc(Nc3ccc(C(=O)N[C@H]4CC[C@H](N5CCN(CC6CC6)CC5)CC4)cc3OC)nc2N1C(C)C", "note": "[Volasertib (BI 6727)]", "HSV-1 infection": "29.3% (inactive)"}
{"compound": "CO[C@@]1(NC(=O)CSC[C@@H](N)C(=O)O)C(=O)N2C(C(=O)O)=C(CSc3nnnn3C)CS[C@@H]21", "note": "[Cefminox Sodium]", "HSV-1 infection": "110% (inactive)"}
{"compound": "Cc1cc(C)c2c(c1)[C@@H](N(Cc1cc(C(F)(F)F)cc(C(F)(F)F)c1)c1nnn(C)n1)CCCN2C[C@H]1CC[C@H](C(=O)O)CC1", "HSV-1 infection": "88.1% (inactive)"}
{"compound": "C#CCN[C@@H]1CCc2ccccc21", "note": "[Rasagiline Mesylate]", "HSV-1 infection": "98.1% (inactive)"}
{"compound": "C[C@H]1CN(C[C@H](Cc2ccccc2)C(=O)NCC(=O)O)CC[C@@]1(C)c1cccc(O)c1", "note": "[Alvimopan dihydrate]", "HSV-1 infection": "104% (inactive)"}
{"compound": "CN1CCN(CCOc2cc(OC3CCOCC3)c3c(Nc4c(Cl)ccc5c4OCO5)ncnc3c2)CC1", "note": "[Saracatinib (AZD0530)]", "HSV-1 infection": "38.7% (inactive)"}
{"compound": "COc1nc2ccc(Br)cc2cc1[C@@H](c1ccccc1)[C@@](O)(CCN(C)C)c1cccc2ccccc12", "note": "[Bedaquiline]", "HSV-1 infection": "114% (inactive)"}
{"compound": "COc1nc2ccc(Br)cc2cc1[C@@H](c1ccccc1)[C@@](O)(CCN(C)C)c1cccc2ccccc12", "note": "[Bedaquiline fumarate]", "HSV-1 infection": "111% (inactive)"}
{"compound": "Cc1cn(-c2cc(NC(=O)c3ccc(C)c(Nc4nccc(-c5cnccn5)n4)c3)cc(C(F)(F)F)c2)cn1", "note": "[Radotinib]", "HSV-1 infection": "34.8% (inactive)"}
{"compound": "C[N+](C)(C)CCO.O=C([O-])C(O)C(O)C(=O)O", "note": "(stereo not drawn) [Choline bitartrate]", "HSV-1 infection": "97.1% (inactive)"}
{"compound": "C[C@H](NC(=O)[C@@H](Cc1ccc2ccccc2c1)NC(=O)[C@@H](C)N)C(=O)N[C@@H](Cc1c[nH]c2ccccc12)C(=O)N[C@H](Cc1ccccc1)C(=O)N[C@@H](CCCCN)C(N)=O", "HSV-1 infection": "97.6% (inactive)"}
{"compound": "Cn1ncc(Cl)c1-c1cc(C(=O)N[C@H](CN)Cc2cccc(F)c2)sc1Cl", "HSV-1 infection": "52.8% (inactive)"}
{"compound": "CN(C)N(C)C(=O)[C@@]1(Cc2ccccc2)CCCN(C(=O)[C@@H](Cc2c[nH]c3ccccc23)NC(=O)C(C)(C)N)C1", "note": "[Anamorelin]", "HSV-1 infection": "97% (inactive)"}
{"compound": "CN1CCc2nc(C(=O)N[C@@H]3C[C@@H](C(=O)N(C)C)CC[C@@H]3NC(=O)C(=O)Nc3ccc(Cl)cn3)sc2C1", "note": "[Edoxaban]", "HSV-1 infection": "115% (inactive)"}
{"compound": "CN1CCc2nc(C(=O)N[C@@H]3C[C@@H](C(=O)N(C)C)CC[C@@H]3NC(=O)C(=O)Nc3ccc(Cl)cn3)sc2C1", "note": "[Edoxaban tosylate Monohydrate]", "HSV-1 infection": "124% (inactive)"}
{"compound": "Cc1ccccc1-c1cc(N2CCN(C)CC2)ncc1N(C)C(=O)C(C)(C)c1cc(C(F)(F)F)cc(C(F)(F)F)c1", "note": "[Netupitant]", "HSV-1 infection": "114% (inactive)"}
{"compound": "CC(=O)Oc1c(C)c(C)c2c(c1C)CCC(C)(CCC[C@H](C)CCC[C@H](C)CCCC(C)C)O2", "note": "(stereo partly drawn) [Vitamin E Acetate]", "HSV-1 infection": "116% (inactive)"}
{"compound": "CC(=O)Oc1ccccc1C(=O)O.CC(=O)Oc1ccccc1C(=O)O.NC(N)=O", "note": "[Carbasalate Calcium]", "HSV-1 infection": "90.3% (inactive)"}
{"compound": "CNS(=O)(=O)C[C@H]1CC[C@H](N(C)c2[nH]cnc3nccc2-3)CC1", "HSV-1 infection": "102% (inactive)"}
{"compound": "Cc1cc(S(=O)(=O)O)c2c(C)ccc(C(C)C)cc1-2", "note": "[Sodium gualenate]", "HSV-1 infection": "93% (inactive)"}
{"compound": "COc1ccc(C[C@@H]2c3cc(OC)c(OC)cc3CC[N@+]2(C)CCC(=O)OCCCCCOC(=O)CC[N@@+]2(C)CCc3cc(OC)c(OC)cc3[C@H]2Cc2ccc(OC)c(OC)c2)cc1OC", "note": "[Cisatracurium Besylate]", "HSV-1 infection": "90.4% (inactive)"}
